AmpC no deterg: blocks E. coli AmpC beta-lactamase in detergent-free assay; P00811; AmpC nitrocefin hydrolysis, absorbance 480 nm, 0.0001% Triton; Potency, µM (series often up to 57.1 µM), for the others: at the top dose activity change, negative = inhibition, usual class: inhibitors; 0.52% of 330,000 active; AID 485341;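 also: plate controls were no compound for no effect and no enzyme for full effect; nearly all actives have a fitted effect of over 20% in size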
Target sequence (P00811 whole entry, looked up): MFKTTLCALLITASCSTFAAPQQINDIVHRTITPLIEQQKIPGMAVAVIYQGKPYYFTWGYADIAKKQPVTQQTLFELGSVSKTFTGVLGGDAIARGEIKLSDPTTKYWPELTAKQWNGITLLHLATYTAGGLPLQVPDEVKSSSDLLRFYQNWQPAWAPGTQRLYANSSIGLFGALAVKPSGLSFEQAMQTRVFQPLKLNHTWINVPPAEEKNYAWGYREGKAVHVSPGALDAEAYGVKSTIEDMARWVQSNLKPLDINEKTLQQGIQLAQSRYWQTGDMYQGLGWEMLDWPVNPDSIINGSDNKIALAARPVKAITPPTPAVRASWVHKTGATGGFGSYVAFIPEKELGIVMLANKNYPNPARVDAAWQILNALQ
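20 mM phosphate pH 7.0 + 0.01% (detergent screen) or 0.0001% Triton X-100; 5.3 nM AmpC reagent; cpd preinc 15 min RT; nitrocefin (800 uM stock) to start; A480 q20 s × 4 min; Activity was normalised to no-enzyme and no-compound control wells.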
AMA1 RON2 block: AMA1-RON2 (P. falciparum) interaction inhibition | AlphaScreen AMA1-biotinylated RON2 peptide binding | Potency, µM (series often up to 58.2 µM), inactives show at the top dose activity change, negative = inhibition, usual class: inhibitors | 0.2% of 360,000 active;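 also: 0% = vehicle wells and -100% = peptide control; nearly all actives have a fitted effect of over 45% in size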
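AMA1 (3D7) with his tag at 25 nM final met compounds first, then biotinylated RON2 peptide at 25 nM; detection used donor plus acceptor beads, 10 µg/mL apiece, read by AlphaScreen after 30 min at room temperature.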
HCV inhibitor: HCV inhibition; Potency, µM (doses to about 41.8 µM), for inactives: at the top dose activity change, negative = inhibition, actives largely listed as inhibitors; Huh7.5.1 HCVcc-Cre infection, luciferase reporter, 44 h; 3.4% of 340,000 active; AID 651820
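Reporter virus HCVcc-Cre (~0.5 moi) infects cells exposed to compound; seeding density 1,000 cells/well with 4 h settling beforehand. Luminescence, 15 sec read, taken 44 h post-infection following a 15 min RT substrate incubation.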
Pf growth 96h: inhibits malaria parasite growth, 96 h. P. falciparum luciferase reporter growth, 96 h. Potency, µM (titrated, usually from 28.7 µM), without a hit: at the top dose activity change, negative = inhibition, hits mostly inhibitors. 6.9% of 320,000 active. AID 504834
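Luminescence readout: decreased luciferase signal marks inhibited growth of reporter-expressing P. falciparum in infected red cells (2% hematocrit, 0.05% parasitemia final), exposed to compound two generations (96 h, 37 C, 5% CO2).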
Pf growth 48h: inhibits P. falciparum growth in the first generation, 48 h; AID 504832; P. falciparum luciferase growth in erythrocytes, 48 h; Potency, µM (top dose mostly 28.7 µM), without a hit: top-dose activity change, negative = inhibition, usual class: inhibitors; 5.9% of 310,000 active
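Erythrocytes infected with P. falciparum carrying an integrated firefly luciferase reporter (2% hematocrit, 0.1% parasitemia final) were exposed to compounds in RPMI 1640 with 0.5% Albumax at 37 C, 5% CO2. Growth inhibition was scored as reduced luminescence.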
AmpC detergent: blocks E. coli AmpC beta-lactamase in detergent assay. P00811. AmpC hydrolysis of nitrocefin, absorbance 480 nm, 0.01% Triton. Potency, µM (highest dose often 114 µM), without a hit: at the top dose activity change, negative = inhibition, usual class: inhibitors. 0.041% of 370,000 active. AID 485294;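 also: 0% = no-compound wells and -100% = no-enzyme wells; nearly all actives have a fitted effect of over 25% in size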
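AmpC (5.3 nM in the dispensed reagent) in 20 mM phosphate pH 7.0 with 0.01% (detergent screen) or 0.0001% Triton X-100 was preincubated with compounds for 15 min at room temperature. Nitrocefin was then added from an 800 uM solution, and hydrolysis was followed at 480 nm.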
Starred values were filed as active, the others as inactive; ? = inconclusive; nt = no result given; [ ] = another dose, or the depositor's remark. Compounds with a hit are over-represented: about 11% of the library has one in this group of screens. Calls follow the shape of the dose curve; as a rule, active = well fitted curve in the direction sought with a large enough effect; inconclusive = small, poorly fitted or top-dose-only effect, or another doubt; inactive = no such curve, though single readings can be large; an effect the other way counts as inactive or inconclusive. Unless noted, % is scaled to controls: 0 for no effect and ±100 for the full control effect; potency is read from the fitted curve at half-maximal effect.

SMILES | AmpC no deterg | AMA1 RON2 block | HCV inhibitor | Pf growth 96h | Pf growth 48h | AmpC detergent
CCCn1c(=S)[nH]c2cc(C(=O)N3CCN(C4CCCCC4)CC3)ccc2c1=O | -2% | 31% | 3% | 10µM* | 0% | 5%
Cc1ccc(/C=C/c2onc(C)c2S(=O)(=O)N2CCC(C(=O)N3CCN(c4ccccc4F)CC3)CC2)cc1 | nt | nt | nt | nt | nt | 17%
Cc1ccc(S(=O)(=O)N2CCN(Cc3ccccc3Cl)CC2)cc1 | nt | nt | nt | nt | nt | -10%
CCN(CC)CCCNC(=O)c1cn(-c2cccc(OC)c2)c(=O)c2ccccc12 | -10% | 19% | 8% | -12% | 6% | -3%
O=C(NC(=S)Nc1ccc(Br)c(Cl)c1)C1CC1 | -39% | 30% | 10µM* | ? | -1% | ?
CCCNS(=O)(=O)c1ccc(CCC(=O)Nc2ccc3c(c2)OCCO3)cc1 | -32% | 1% | ? | ? | ? | ?
O=c1c2c(-c3cccs3)csc2ncn1-n1cccc1 | -34% | -11% | -19% | -8% | ? | -8%
CCCCN(C(C)=O)C1CC(=O)N(c2ccc(OCCC)cc2)C1=O (stereo not drawn) | 43% | 14% | 6% | 52% | 0% | -1%
O=C(c1cc2c(s1)CCCC2)N1CCN(S(=O)(=O)c2ccccc2C(F)(F)F)CC1 | -1% | -3% | -8% | 12µM* | ? | -6%
CCCCNC(=O)c1ccc2c(=O)n(Cc3ccc(OC)cc3)c(=O)[nH]c2c1 | nt | nt | nt | nt | nt | 5%
COc1ccc(C2/C=C\CN(S(=O)(=O)c3ccc(C)cc3)[C@H](Cc3ccccc3)C(=O)N2Cc2ccc(F)cc2)cc1 (stereo partly drawn) | -11% | -6% | ? | 8.3µM* | 4.1µM* | 1%
COc1ccc(N2C(=O)C3CCCN3C2c2cccc(C)c2)cc1 (stereo not drawn) | -7% | -7% | 5% | ? | nt | ?
CC1CCc2[nH]c3ccc(C(=O)NCCCOC(C)C)cc3c2C1 (stereo not drawn) | -11% | -8% | 10µM* | -11% | 12% | -2%
CCC(C)Sc1ccc([C@@H]2[C@H]3C(=O)N(CC)C(=O)[C@H]3[C@]3(C(=O)OC)CCCCN23)cc1 (stereo partly drawn) | 126% | -1% | 6% | 3.3µM* | 2.6µM* | ?
Cc1nn(Cc2ccccc2)c(Cl)c1C(=O)OC(C)C(=O)Nc1ccc(F)cc1Cl (stereo not drawn) | -18% | 4% | ? | 13µM* | ? | 4%
COc1ccc(C2=C(C)C(=O)N(Cc3ccc(C(=O)NC(C)c4ccccc4)cc3)S2(=O)=O)cc1 (stereo not drawn) | nt | nt | nt | nt | nt | 2%
COc1ccccc1N1CCN(c2ccc(-c3nc(-c4ccccc4)no3)cc2[N+](=O)[O-])CC1 | nt | nt | nt | nt | nt | 0%
Cc1noc(/C=C/c2ccco2)c1S(=O)(=O)N1CCC(C(=O)N(C)Cc2ccccc2)CC1 | 45% | -14% | ? | 8% | 1.9µM* | -11%
O=C(CCc1nnc(CCc2ccccc2)o1)N1CCCC1c1nccs1 (stereo not drawn) | 0% | -11% | 11% | 13µM* | 0% | 6%
CCOc1ccc(NC(=O)C2CCCN(S(=O)(=O)c3cnc[nH]3)C2)cc1 (stereo not drawn) | -13% | -1% | 2% | -28% | -5% | -6%
C=CCn1c(SCC(=O)NCC)nc2sc3c(c2c1=O)CCC3 | -2% | -11% | -2% | ? | 7.4µM* | 1%
CCCCOc1ccc(S(=O)(=O)N2CCN(c3ccc(N4CCN(CC)CC4)nn3)CC2)cc1 | 0% | -9% | ? | ? | 12µM* | -12%
Cc1ccc(CN(Cc2ccco2)C(=O)COc2ccc(Cl)cc2)o1 | nt | nt | nt | nt | nt | -3%
NNC(=O)CN1C(CN2CCOCC2)=Nc2ccc(Br)cc2C1c1ccccc1 (stereo not drawn) | 131% | 19% | 18% | 13µM* | ? | -1%
COc1ccc(/C=C/C(=O)Nc2cc(C)nn2-c2nc3ccccc3n2Cc2cccc([N+](=O)[O-])c2)cc1 | -33% | -4% | ? | 9.3µM* | ? | 0%
SMILES | AmpC no deterg | AMA1 RON2 block | HCV inhibitor | Pf growth 96h | Pf growth 48h | AmpC detergent
O=C1c2ccccc2C(Nc2ccccc2F)N1c1cccnc1 (stereo not drawn) | -28% | 5% | 11% | 14% | nt | -9%
CCOC(=O)c1c(NC(=O)C2C3C=CC(C3)C2C(=O)O)sc2c1CC(C)(C)OC2 (stereo not drawn) | 21% | 10% | 9% | ? | ? | -7%
CN(Cc1nc2ccccc2n1C)C(=O)c1ccco1 | -17% | 1% | 1% | 1.7µM* | 15% | 2%
COc1ccc(C(c2nnnn2Cc2ccc(F)cc2)N2CCN(c3ccccc3)CC2)cc1 (stereo not drawn) | 12% | -13% | -11% | ? | 12µM* | -13%
COc1ccc(S(=O)(=O)c2c(Nc3ccc(C)cc3C)sc(C(=O)c3ccc(F)cc3)c2N)cc1 | nt | nt | nt | nt | nt | 2%
O=C(Nc1nnc2n1CCS2)c1cc(C(F)(F)F)cc(C(F)(F)F)c1 | nt | nt | nt | nt | nt | 4%
COc1ccc2c(-c3ccccc3)cc(SC(C)C(N)=O)nc2c1 (stereo not drawn) | 50% | 54% | 11µM* | ? | 10µM* | 2%
O=C(CSc1nc2c([nH]c3ccccc32)c(=O)n1-c1ccccc1)NCc1ccc(F)cc1 | nt | nt | nt | nt | nt | -6%
O=C(Nc1ccc(CN2CCOCC2)cc1)c1ccc(Cl)cc1 | -16% | 10% | 1% | 41% | 55% | 0%
O=C(Nc1ccc2cn[nH]c2c1)c1c(Cl)cccc1Cl | -22% | 5%[11.6 µM] | -18% | -26% | 3% | 2%
CCC(Sc1nnc(C)s1)C(=O)Nc1nccs1 (stereo not drawn) | -8% | -7% | 4% | nt | 13% | -8%
N#CC1=C(N)NC(SCC(=O)Nc2ccccc2)=C(C#N)C12CCCC2 | -52% | 0% | -17% | 23% | 1.7µM* | -1%
Cn1c(=O)c2c(nc(NCCO)n2CCCc2ccccc2)n(C)c1=O | -4% | 0% | 16µM* | ? | -11% | -3%
O=C(NC1CCCCC1)N(CCN1CCCC1)Cc1cc2cc3c(cc2[nH]c1=O)OCCO3 | 59% | -19% | 1% | 76% | ? | ?
O=C(Nc1ccc(Br)cc1)c1cccc(OC(=S)N2CCOCC2)c1 | -46% | -18% | 8.9µM* | -7% | 4% | ?
O=C(NC(=S)Nc1cccc2cc(O)ccc12)c1ccccc1Br | -36% | 17% | nt | 13µM* | -26% | 4%
CC(=O)c1cccc(NC(=O)c2noc3c2CSc2ccccc2-3)c1 | nt | nt | nt | nt | nt | 14%
CC1(C)Cc2c(cnn2-c2ccc(F)cc2)C(NC(=O)c2ccoc2)C1 (stereo not drawn) | -5% | -8% | -12% | ? | -16% | -15%
COC(=O)C1CCN(S(=O)(=O)c2ccc(N3CCCCS3(=O)=O)cc2)CC1 | nt | nt | nt | nt | nt | -4%
Cc1ccc2c(=O)cc(C(=O)Nc3sc4c(c3C(N)=O)CCCC4)oc2c1 | nt | nt | nt | nt | nt | 18%
